Assay outcomes deposited in PubChem BioAssay by National Center for Advancing Translational Sciences (NCATS).
A selection: hits, their analogues and other compounds. The true share with any hit is near 3.9%.
S2 tox: Viability Counterscreen for Primary qHTS for Inhibitors of ATXN expression. 0.49% of 400,000 active. S2 cells (HEK-293 line with an ATXN2-luciferase reporter) viability, CellTiter-Fluor protease fluorescence, 24 h. Potency, µM (top dose mostly 56.7 µM), usual class: cytotoxic. AID 651635, 2014; also: nearly all actives have a fitted effect of over 40% in size
HT1080 IDH1KD tx: qHTS for induction of synthetic lethality in tumor cells producing 2HG: qHTS for the HT-1080-IDH1KD cell line. 2% of 360,000 active. HT-1080 IDH1 knockdown viability, ATP luminescence, 48 h. Potency, µM (doses to about 46.1 µM), inactives show at the top dose activity, negative = toxicity, most hits filed as cytotoxic. AID 686971, 2013;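 also: 0% = DMSO wells and -100% = cell-free medium wells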
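After a 2 h attachment period, IDH1KD HT-1080 cells took pin-transferred compound for 48 h at 37 °C; ATP-based luminescence after 10 min room-temperature reagent incubation reported viability.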
TGFb SMAD3 inh: qHTS for Inhibitors of TGF-b | HepG2 CAGA-GFP TGF-b/SMAD3 reporter, GFP fluorescence, 18 h; TGF-beta stimulated, 500 pg/mL final | Potency, µM (highest dose often 46.1 µM), inactives show at the top dose activity, negative = inhibition, most hits filed as inhibitors | 1.2% of 410,000 active; also: % is scaled to controls: 0 for no effect and ±100 for the full control effect; nearly all actives have a fitted effect of over 65% in size
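Inhibition was scored as loss of TGF-beta-induced (500 pg/mL final, 18 hours, 37 degrees C) GFP in HEPG2 cells carrying a CAGA-GFP reporter, in DMEM with 1% FBS. Well GFP was summed per cell; Activity was normalised to unstimulated and stimulated DMSO wells, then concentration-response fitting.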
ATXN2 expr inh: Primary qHTS for Inhibitors of ATXN expression; HEK-293 ATXN2-luciferase reporter, luminescence, 24 h; Potency, µM (series often up to 57 µM), for the others: top-dose activity change, negative = inhibition, usual class: inhibitors; 0.72% of 360,000 active; AID 1745845, 2022; also: % is scaled to controls: 0 for no effect and ±100 for the full control effect; nearly all actives have a fitted effect of over 55% in size
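ATXN2-luciferase reporter cells (luciferase flanked by upstream and downstream ATXN2 gene portions) were treated 24 h at 37 °C with compounds at up to 57 uM. SteadyGlo luminescence gave expression; GF-AFC fluorescence gave viability.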
HepG2 viability: qHTS for Inhibitors of TGF-b: Cytotox Counterscreen | 0.76% of 410,000 active | Potency, µM (titrated, usually from 46.1 µM), for the others: top-dose activity change, negative = cytotoxicity, usual class: cytotoxic | AID 588856, 2011 | HepG2 CAGA-GFP viability, ATP luminescence, 18 h
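HepG2 CAGA-GFP cells (1000/well, DMEM with 1% FBS) received compound, then TGF-beta at 500 pg/mL final, and were incubated 18 hours at 37 degrees C. Viability was read by CellTiter-Glo luminescence. Media-only wells were set as complete cell-killing and DMSO as no toxicity.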
HT1080NT lethal: qHTS for induction of synthetic lethality in tumor cells producing 2HG: qHTS for the HT-1080-NT fibrosarcoma cell line. Potency, µM (highest dose often 46.1 µM), for inactives: top-dose activity, negative = less viability, usual class: cytotoxic. 1.6% of 360,000 active. HT-1080-NT fibrosarcoma viability, CellTiter-Glo ATP luminescence, 48 h;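 also: NT is the 2HG producing partner of a matched IDH1 knockdown line; 0% = DMSO-treated cells and -100% = media-only wells without cells; nearly all actives have a fitted effect of over 55% in size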
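Fibrosarcoma NT cells, 750 per well in 5% FBS RPMI, were exposed to compound for 48 hours. Viability: CellTiter-Glo luminescence.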
Starred values were filed as active, the others as inactive; i = inactive; u = inconclusive; x = no result shown; ! = not active in a repeat; [ ] = remark or other dose. Calls follow the shape of the dose curve; as a rule, active = well fitted curve in the direction sought with a large enough effect; inconclusive = small, poorly fitted or top-dose-only effect, or another doubt; inactive = no such curve, though single readings can be large; an effect the other way counts as inactive or inconclusive. Potency is read from the fitted curve at half-maximal effect.

SMILES	S2 tox	HT1080 IDH1KD tx	TGFb SMAD3 inh	ATXN2 expr inh	HepG2 viability	HT1080NT lethal
Cc1ccc(/C=C\c2nccc3c2[nH]c2ccccc23)cc1	i	u	u	9%[11.3 µM]	-33%	-28%
O=C(O)c1cc(-c2ccc(Br)s2)nc2ccccc12	u	-15%	8%	1%	-20%	-10%
COc1cc2nc(N3CCCC(O)C3)c(CNCc3ccccc3F)cc2c(OC)c1OC (stereo not given)	i	x	x	x	x	x
O=C(COc1ccccc1Cl)N1CCc2ccccc21	i	-1%	-2%	66%	-21%	14%
CCn1c(Cl)c(C=O)s/c1=N\S(=O)(=O)c1ccccc1	14µM*	8.2µM*	3.5µM*	13µM*	8.9µM*	13µM*
CC1(C)CC2C1CCC1(O)CC2(C)CCC1N(O)c1ccc(C(=O)NCCO)cn1 (stereo not given)	u	-8%	-25%	28µM*	-39%	-18%
Fc1cccc(CSc2nc(NCCc3ccccc3)c3ccccc3n2)c1	x	x	-5%	x	-15%	x
CC(C)N(Cc1nc(-c2ccc(Cl)cc2)no1)C(=O)c1ccc(C(C)(C)C)cc1	i	x	u	7%	-4%	x
O=c1cc(-c2ccccc2)[nH]n1-c1nc2ccccc2[nH]1	u	13µM*	-17%	u	-42%	11µM*
O=C(Nc1ccc(S(=O)(=O)N2CCOCC2)cc1)c1ccc([N+](=O)[O-])cc1Cl	u	-1%	-20%	-47%	13%	2%
Cc1ccc(C)c(NC(=O)CSc2nc3nc(-c4cccs4)cc(C(F)(F)F)c3c(=O)[nH]2)c1	i	u	16µM*	-35%	-39%	u
Cc1ccc(N/C(N)=N/c2nc(CSc3nnc(C)s3)cc(=O)[nH]2)c(C)c1	u	4.1µM*	1%	x	0%	2.6µM*
CN1C(=O)c2ccccc2Sc2ccc(NC(=O)NCc3ccc(Cl)cc3)cc21	x	x	-3%	x	-3%	x
COc1ccc(C(=O)Nc2ccccc2C(=O)N/N=C/c2ccncc2)cc1OC	i	26µM*	13%	-18%	13µM*	26µM*
Cc1nc2nc(NCc3ccc(Cl)cc3)[nH]n2c(=O)c1Cc1ccccc1	i	x	2%	-6%	-9%	x
COc1ccc(C(=O)Nc2ccc(S(=O)(=O)N3CCOCC3)cc2)cc1	i	-5%	u	-6%	8%	4%
CNc1ncnc2c1ncn2[C@@H]1O[C@H](CO)[C@@H](O)[C@H]1O	i	12%	u	63%	6%	14%
COc1ccc(-c2c(-c3ccc(O)cc3O)n[nH]c2C(F)(F)F)cc1	i	u	u	-3%	-29%	u
Cc1ccc(C)c(NNC(=O)C(=O)NNc2cc(C)ccc2C)c1	i	-23%	2%	-12%	2%	-2%
O=C(/C=C\c1cn(-c2ccccc2)nc1-c1ccccc1)Nc1nccs1	u	21µM*	u	-12%	-60%	15µM*
O=C1CCCN1c1ccc(S(=O)(=O)N2CCCCC2)cc1[N+](=O)[O-]	i	-1%	-6%	3%	6.3µM*	2%
O=C(CC1C(=O)N(c2ccccc2)C(=O)N1Cc1ccc(F)cc1)Nc1cccc(F)c1 (stereo not given)	x	x	-8%	x	-2%	x
O=C(Nc1ncc([N+](=O)[O-])s1)c1cccs1	u	21µM*	u	6%	13µM*!	23µM*
CCOC(=O)c1c(-c2ccccc2)csc1NC(=O)c1nc(S(=O)(=O)CC)ncc1Cl	x	x	u	x	-35%	x
Cc1ncnc2nc[nH]c12	x	x	u	x	-45%	x
SMILES	S2 tox	HT1080 IDH1KD tx	TGFb SMAD3 inh	ATXN2 expr inh	HepG2 viability	HT1080NT lethal
Cc1nc(NCc2c(F)cccc2F)sc1-c1ccn(CCN2CCOCC2)n1	i	x	x	x	x	x
Cc1ccc(-c2cc(=O)c3cc(F)ccc3[nH]2)cc1	i	-16%	-12%	33%	-23%	-25%
c1ccc(-c2nnc(-c3ccccn3)s2)nc1	i	-6%	-13%	8.9µM*	-6%	-4%
COc1cccc(C(=O)NCC2Cc3c(F)ccc(-c4ncccn4)c3O2)c1OC (stereo not given)	i	x	x	x	x	x
COc1ccccc1CC(=O)Nc1ccc2nc(Nc3cccc(C(F)(F)F)c3)cc(C)c2c1	i	x	0%	0%	-33%	x
Cc1nc2c(OCc3ccc(C(F)(F)F)cc3)cccn2c1N(C)C(=O)CCC1CCCC1	u	u	u	32µM*	-92%	u
Cc1ccccc1C(=O)Nc1cccc(NC(=O)Cn2cnc3c(=O)n(C)c(=O)n(C)c32)c1	i	11µM*	-21%	-25%	-5%	u
COc1ccc(CCNC(=O)C(C)n2nc(C)c3c(C)n(-c4ccc(C)cc4)nc3c2=O)c(OC)c1 (stereo not given)	u	-25%	u	u	-24%	21µM*
CC(C)C[C@H](NC(=O)c1[nH]cnc1C(=O)Nc1ccccc1F)C(=O)OC(C)(C)C	u	u	u	u	11µM*	-23%
COc1ccc(Nc2nc(N)c([N+](=O)[O-])c(NC3CCCCC3)n2)cc1	x	u	u	u	22µM*	16µM*
O=C(Nc1nnc(COc2ccccc2F)s1)Nc1ccccc1F	i	u	u	-6%	-20%	u
CC1=C(C(=O)N2CCCCC2)C(c2cccc(Cl)c2)n2c(nc3ccccc32)N1 (stereo not given)	i	x	-23%	-10%	-5%	x
COc1ccc(C(CCNC(C)c2ccccc2)c2ccc(F)cc2)cc1 (stereo not given)	u	18µM*	13µM*	28µM*	-73%	u
Cc1sc(NC(=O)CCl)c(C(=O)c2ccccc2)c1C	u	u	u	u	13µM*	u
CC(C)COc1cccc(-c2cc(C(=O)N/N=C/c3ccncc3)c3ccccc3n2)c1	i	18µM*	-11%	80%	-47%	-26%
Cc1ccc(C(=O)c2c3ccc([N+](=O)[O-])cc3[n+]([O-])n2CCCC(N)=O)cc1	u	-20%	u	u	-22%	-3%
Fc1ccccc1-c1nc(NCc2ccco2)c2ccccc2n1	i	-9%	7%	x	-1%	-10%
COC(=O)c1ccc(/C=C2/SC(=S)N(CCC(=O)NCCCN3CCOCC3)C2=O)cc1	u	17%	-2%	18%	-2%	0%
COc1ccc(C(C)(O)c2nc(-c3ccccc3)cs2)cc1 (stereo not given)	i	16µM*	-8%	-7%	-26%	u
OC1(c2cccnc2)CCN(Cc2ccc3c(c2)CN(Cc2cccc(C(F)(F)F)c2)CCO3)CC1	i	x	x	x	x	x
Cc1cc(OCC(=O)NCCc2nc3ccccc3[nH]2)cc(C)c1Cl	x	x	20µM*	x	-45%	x
